Source: PubChem BioAssay
“And” between values parts separate entries of the source, which are not always exact repeats. Identical values can stand only once. Inconclusive results are not listed. The source made the active and inactive calls. Unless noted, no cut-off is given here; in the data, nearly all actives have AC50 up to about 26 µM.

Experiments:
[1] = EMT-state selective cytotoxicity in co-culture – imaging, PC-3E GFP, TEM4-18 mCherry, primary screen (AID 1345086;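 active = compounds killing one labelled cell type while sparing the other, by normalised counts and ratio limits, not self-fluorescent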;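 for all read-outs here: cells exposed to compound for 72 h before imaging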;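 for red/green cell ratio (normalised): normalised mesenchymal count divided by normalised epithelial count so high means epithelial killing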); settings: PC-3E GFP / TEM4-18 mCherry co-culture, imaging cell counts, at 1 µM; for red/green cell ratio (normalised): actives lie on both sides, counts scaled to control wells, 1 = unselective
[2] = viability loss in pontine glioma line – cell-based, SU-DIPG-XIII, MIPE4.0, CellTiter-Glo, qHTS, dose response (AID 1347061; cut-off not given, nearly all actives have AC50 up to about 37 µM;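 note: cells exposed to compound for 48 hours before readout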); settings: CellTiter-Glo ATP luminescence
[3] = viability loss in pontine glioma line – cell-based, JHH-DIPG-1, MIPE4.0, CellTiter-Glo, qHTS, dose response (AID 1347062; cut-off not given, nearly all actives have AC50 up to about 27 µM); settings: JHH-DIPG-1 viability, CellTiter-Glo ATP luminescence
[4] = growth inhibition of DIPG cells – cell-based, MIPE4.0 library, CellTiter-Glo luminescence, qHTS (AID 1347066; cut-off not given, nearly all actives have AC50 up to about 30 µM;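 note: cells exposed to compound for 48 hours before readout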); settings: SU-DIPG-VI viability, CellTiter-Glo ATP luminescence
[5] = viability loss with induced miR-34 in A549 – imaging, A549 dox-inducible miR-34, nuclei and caspase counts, primary screen (AID 1347080;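 active = compounds whose cell count with miR-34 switched on is under 0.7 times the count with it off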); settings: A549 miR-34 inducible, Hoechst nuclei count, 48 h
[6] = viability loss in pontine glioma line – cell-based, SU-DIPG-XVII, MIPE5.0, CellTiter-Glo, qHTS, dose response (AID 1347060); settings: CellTiter-Glo ATP luminescence;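 for AC50: cells exposed to compound for 48 hours before viability readout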
[7] = viability loss in pontine glioma line – cell-based, SU-DIPG-IV, MIPE4.0, CellTiter-Glo, qHTS, dose response (AID 1347063; cut-off not given, nearly all actives have AC50 up to about 30 µM;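 note: compound exposure lasted 48 hours before the viability readout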); settings: CellTiter-Glo ATP luminescence
[8] = viability loss in pontine glioma line – cell-based, SU-DIPG-XXV, MIPE5.0, CellTiter-Glo, qHTS, dose response (AID 1347065); settings: CellTiter-Glo ATP luminescence;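 note: cells exposed to compound for 48 hours before ATP readout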
[9] = JHH-DIPG-1 glioma cell viability, MIPE5.0 library, CellTiter-Glo luminescence, qHTS (AID 1347067); settings: JHH-DIPG-1 glioma viability, CellTiter-Glo ATP luminescence;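 note: cells exposed to compound for 48 hours before readout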
[10] = growth inhibition of DIPG cells – cell-based, MIPE5.0 library, qHTS (AID 1347068; cut-off not given, nearly all actives have IC50 up to about 30 µM;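 for IC50: cells exposed to compound for 48 hours before viability readout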); settings: SU-DIPG-XXV viability
[11] = MELAS cybrid and Rieske KO viability enhancers – cell-based, MELAS cybrids, Rieske KO mouse fibroblasts, CellTiter-Glo, primary screen (AID 1508586;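 active = mean z-score across replicates of 1.96 or higher in either the MELAS or the Rieske mutant cell line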;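 note: z relative to plate mean and SD of compound and empty wells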); settings: low glucose
[12] = biological target: NAD(+) hydrolase SARM1 (Homo sapiens) (UniProt Q6SZW1); assay: blocking NAD cleavage by SARM1 SAM-TIR – cell lysate, NAD-Glo luminescence (AID 1508614;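 active = compound whose remaining NAD level is above about 45 nM, limit read from the data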;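 note: higher remaining NAD means stronger inhibition of SARM1 NADase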); settings: SAM-TIR HEK293T lysate NADase, at 1 µM, stronger effect = higher value
[13] = compounds altering circadian rhythm period length – cell-based, LOPAC library, luminescence reporter (AID 2774; call rule not given here;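 note: values are relative to mean of DMSO wells on each plate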); settings: circadian reporter cells, at 7 µM, actives lie on both sides
[14] = P. berghei load reduction in hepatocytes – cell-based, HepG2, luciferase luminescence, HepG2 viability, primary screen (AID 624349; in the data active = parasite load remaining mostly below about 12%, no sharp cut-off; inactive = mostly above about 10%;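 note: 100% = mean of DMSO negative control wells on the same plate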); settings: P. berghei liver stage in HepG2, luciferase luminescence, concentration not given here; parasite load remaining: stronger effect = lower value; viability: measured here: HepG2 viability without parasites
[15] = test system: Hepatitis C virus NS3 helicase; assay: blockers of NS3h binding to ssDNA – biochemical, fluorescence polarization, LOPAC1280 library, primary screen (AID 687035; in the data active = inhibition above about 37%); settings: Purified HCV NS3 helicase, Cy5-dT15 ssDNA binding fluorescence polarization; stronger effect = higher value; concentration not given here
[16] = compounds altering Cy5-DNA-NS3h complex signal – biochemical, LOPAC1280, artefact control for HCV NS3 helicase inhibitor project (AID 687037; call rule not given here); settings: Cy5-DNA-NS3h complex fluorescence interference counterscreen
[17] = blockers of cellular phospholipid synthesis – cell-based, LOPAC library, screen 4, primary screen (AID 1347384; call rule not given here); settings: animal cells, phospholipid biosynthesis inhibition screen; at 10 µM
[18] = galactose survival enhancers in mitochondrial complex I cybrids – cell-based, galactose medium, ATP luminescence, primary screen (AID 1645843;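 active = z-score of at least 1.8 in each of two replicates, scored against plate mean and spread of sample wells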;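 note: positive z means more ATP and so rescue of galactose-driven cybrid death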); settings: complex I mutant cybrid cells, 72 h, stronger effect = higher value
[19] = viability loss in pontine glioma line – cell-based, SU-DIPG-XIII, MIPE5.0, CellTiter-Glo, qHTS, dose response (AID 1347064; cut-off not given, nearly all actives have AC50 up to about 23 µM;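 note: cells exposed to compound for 48 hours before the viability read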); settings: CellTiter-Glo ATP luminescence
[20] = measured here: epithelial PC-3E GFP cell survival
[21] = measured here: mesenchymal TEM4-18 mCherry cell survival
[22] = stronger effect = lower value, cell number ratio, induced over uninduced
[23] = measured here: relative caspase fold change +Dox/-Dox
[24] = measured here: total cells with miR-34 induction, stronger effect = lower value
[25] = measured here: total cells without miR-34 induction
[26] = MELAS cybrid survival, CellTiter-Glo 48 h, stronger effect = higher value
[27] = Rieske KO mouse fibroblast survival, CellTiter-Glo 72 h

Sequence of NAD(+) hydrolase SARM1 (Homo sapiens) (Q6SZW1 whole entry, looked up): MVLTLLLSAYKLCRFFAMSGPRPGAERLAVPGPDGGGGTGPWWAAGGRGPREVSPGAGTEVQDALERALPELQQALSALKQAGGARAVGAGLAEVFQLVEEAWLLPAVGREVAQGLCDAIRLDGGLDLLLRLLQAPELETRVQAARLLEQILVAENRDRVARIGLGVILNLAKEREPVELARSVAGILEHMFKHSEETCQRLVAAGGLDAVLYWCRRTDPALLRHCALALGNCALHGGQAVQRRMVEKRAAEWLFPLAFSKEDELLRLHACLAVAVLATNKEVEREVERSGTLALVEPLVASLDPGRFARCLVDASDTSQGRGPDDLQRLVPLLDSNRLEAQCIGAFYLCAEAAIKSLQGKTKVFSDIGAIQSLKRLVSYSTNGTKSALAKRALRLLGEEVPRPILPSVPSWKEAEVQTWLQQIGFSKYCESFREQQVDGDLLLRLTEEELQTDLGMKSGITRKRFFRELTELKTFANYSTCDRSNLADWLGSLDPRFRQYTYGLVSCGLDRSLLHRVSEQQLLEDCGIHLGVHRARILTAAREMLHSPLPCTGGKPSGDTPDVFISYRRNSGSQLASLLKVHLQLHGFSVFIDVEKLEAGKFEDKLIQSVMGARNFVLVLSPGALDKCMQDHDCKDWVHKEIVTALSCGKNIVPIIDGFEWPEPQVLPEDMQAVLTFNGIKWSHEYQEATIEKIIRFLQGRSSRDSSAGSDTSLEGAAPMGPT

Q: What does the source list for CC1(C)CCC[C@]2(C)[C@H]3CC(=O)O[C@]3(C)CC[C@@H]12?
A: red/green cell ratio (normalised) [1]: 1.09 (inactive); normalised cell number [1, 20]: 1.09; normalised cell number [1, 21]: 1.19; outcome [2]: inactive; outcome [3]: inactive; outcome [4]: inactive

Q: What does the source list for CCC(CC)O[C@@H]1C=C(C(=O)OC)C[C@H](N)[C@H]1NC(C)=O?
A: red/green cell ratio (normalised) [1]: 0.99 (inactive); normalised cell number [1, 20]: 1.01; normalised cell number [1, 21]: 1; fold change [5, 22]: 0.882 (inactive); fold change [5, 23]: 1.08; cell count [5, 24]: 8740; cell count [5, 25]: 9910

Q: Which results are given for CN1C(C(=O)Nc2ccccn2)=C(O)c2sc(Cl)cc2S1(=O)=O?
A: red/green cell ratio (normalised) [1]: 0.78 (inactive); normalised cell number [1, 20]: 1.13; normalised cell number [1, 21]: 0.88; outcome [6]: inactive; outcome [3]: inactive; outcome [7]: inactive; outcome [8]: inactive; outcome [4]: inactive; outcome [9]: inactive; outcome [10]: inactive; fold change [5, 22]: 0.905 (inactive) and 0.871 (inactive); fold change [5, 23]: 0.83 and 0.817; cell count [5, 24]: 9030 and 7600; cell count [5, 25]: 9980 and 8730; z-score [11, 26]: -0.192 (inactive); z-score [11, 27]: 0.681; remaining NAD [12]: 10 nM (inactive)

Q: With Clc1ccc(CCC(Cn2ccnc2)Sc2c(Cl)cccc2Cl)cc1 (stereo not given) as the compound, how does the red/green cell ratio (normalised) [1] read?
A: Its red/green cell ratio (normalised) is 0.84 (inactive).

Q: And the normalised cell number [1, 20]?
A: The normalised cell number was 1.26.

Q: What about the normalised cell number [1, 21] of the same compound?
A: The normalised cell number was 1.06.

Q: And the outcome [8]?
A: Its outcome is “inactive”.

Q: What about the outcome [9] of the same compound?
A: Its outcome is “inactive”.

Q: And the remaining NAD [12]?
A: Its remaining NAD is 10 nM (inactive).

Q: With Nc1nc(N)c2nc(CNc3ccc(C(=O)NC(CCC(=O)O)C(=O)O)cc3)cnc2n1 (stereo not given) as the compound, how does the period change [13] read?
A: Its period change is -0.245 h (inactive).

Q: And the parasite load remaining [14]?
A: The parasite load remaining was 160% (inactive).

Q: And the viability [14]?
A: Its viability is 70.2%.

Q: And the inhibition [15]?
A: The inhibition was -4% (inactive).

Q: What about the fluorescence ratio (interference) [16] of the same compound?
A: The fluorescence ratio (interference) was 0.9 (inactive).

Q: What about the red/green cell ratio (normalised) [1] of the same compound?
A: The red/green cell ratio (normalised) was 0.95 (inactive).

Q: And the normalised cell number [1, 20]?
A: The normalised cell number was 1.01.

Q: What about the normalised cell number [1, 21] of the same compound?
A: The normalised cell number was 0.96.

Q: What about the AC50 [2] of the same compound?
A: The AC50 was 11800 nM (active).

Q: And the outcome [4]?
A: Its outcome is “inactive”.

Q: What about the outcome [9] of the same compound?
A: Its outcome is “inactive”.

Q: What about the fold change [5, 22] of the same compound?
A: The fold change was 1.22 (inactive).

Q: And the fold change [5, 23]?
A: Its fold change is 1.88.

Q: And the cell count [5, 24]?
A: Its cell count is 2740.

Q: What about the cell count [5, 25] of the same compound?
A: Its cell count is 2230.

Q: What about the outcome [17] of the same compound?
A: Its outcome is “inactive”.

Q: What about the z-score [18] of the same compound?
A: The z-score was 0.075 (inactive).

Q: What does the source list for CC[C@]1(O)CC2CN(CCc3c([nH]c4ccccc34)[C@@](C(=O)OC)(c3cc4c(cc3OC)N(C)[C@H]3[C@@](O)(C(=O)OC)[C@H](OC(C)=O)[C@]5(CC)C=CCN6CC[C@]43[C@@H]65)C2)C1 (stereo not given in full)?
A: parasite load remaining [14]: 45.7% (inactive) and 54.9% (inactive); viability [14]: 113% and 91%; red/green cell ratio (normalised) [1]: 1.24 (inactive); normalised cell number [1, 20]: 0.16; normalised cell number [1, 21]: 0.2; AC50 [6]: 20.9 nM (active); AC50 [19]: 83.3 nM (active); AC50 [8]: 14.8 nM (active); AC50 [9]: 46.8 nM (active); IC50 [10]: 3320 nM (active); fold change [5, 22]: 1.13 (inactive) and 1.04 (inactive); fold change [5, 23]: 2.66 and 1.23; cell count [5, 24]: 1730 and 1930; cell count [5, 25]: 1530 and 1860; z-score [11, 26]: -2.11 (inactive); z-score [11, 27]: 1.21; z-score [18]: -1.85 (inactive)
